The values that follow come from PMC11062922 (Nature Chemical Biology, 2023).

The test system of one experiment is AAK1. Set-up: species or system human, MV4-11 + K-562 + COLO205 + SK-N-BE2 + OVCAR-8. The settings on record: read-out: apparent Kd, n = 1.
The next experiment has as its system BMP2K. Set-up: species or system human, MV4-11 + K-562 + COLO205 + SK-N-BE2 + OVCAR-8. The settings on record: read-out: apparent Kd, n = 1.
A further experiment deals with CLK1. Set-up: species or system human, MV4-11 + K-562 + COLO205 + SK-N-BE2 + OVCAR-8. To be noted: read-out: apparent Kd, compound concentrations: 100 nM and 1000 nM (sheet 'Samples'), n = 1.
A further experiment relates to CLK4. The arrangement: species or system human, MV4-11 + K-562 + COLO205 + SK-N-BE2 + OVCAR-8. To be noted: read-out: apparent Kd, n = 1.
Another experiment deals with CSNK2A1;CSNK2A3. Set-up: species or system human, MV4-11 + K-562 + COLO205 + SK-N-BE2 + OVCAR-8. To be noted: read-out: apparent Kd, compound concentrations: 100 nM and 1000 nM (sheet 'Samples'), n = 1.
The subject of another experiment is CSNK2A2. The arrangement: species or system human, MV4-11 + K-562 + COLO205 + SK-N-BE2 + OVCAR-8. The settings on record: read-out: apparent Kd, compound concentrations: 100 nM and 1000 nM (sheet 'Samples'), n = 1.
Another experiment deals with Q6ZSR9 (human, UniProt Q6ZSR9). The arrangement: species or system MV4-11 + K-562 + COLO205 + SK-N-BE2 + OVCAR-8. To be noted: read-out: apparent Kd, n = 1.
Q6ZSR9, sequence (Q6ZSR9 whole entry, looked up): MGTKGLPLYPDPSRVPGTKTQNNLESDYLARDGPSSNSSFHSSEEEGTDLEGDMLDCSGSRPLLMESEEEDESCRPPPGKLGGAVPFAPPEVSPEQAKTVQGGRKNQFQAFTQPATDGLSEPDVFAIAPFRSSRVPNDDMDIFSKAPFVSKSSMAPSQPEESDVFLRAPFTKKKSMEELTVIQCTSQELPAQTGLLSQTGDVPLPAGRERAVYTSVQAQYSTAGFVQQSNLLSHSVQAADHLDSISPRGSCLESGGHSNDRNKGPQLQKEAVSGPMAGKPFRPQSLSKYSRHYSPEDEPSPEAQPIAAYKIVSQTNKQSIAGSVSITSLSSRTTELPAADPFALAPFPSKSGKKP
A further experiment relates to FLT3. Set-up: species or system human, MV4-11 + K-562 + COLO205 + SK-N-BE2 + OVCAR-8. To be noted: read-out: apparent Kd, compound concentrations: 100 nM and 1000 nM (sheet 'Samples'), n = 1.
A further experiment has as its system GAK. Set-up: species or system human, MV4-11 + K-562 + COLO205 + SK-N-BE2 + OVCAR-8. To be noted: read-out: apparent Kd, compound concentrations: 100 nM and 1000 nM (sheet 'Samples'), n = 1.
The next experiment relates to MELK. The arrangement: species or system human, MV4-11 + K-562 + COLO205 + SK-N-BE2 + OVCAR-8. To be noted: read-out: apparent Kd; compound concentrations:100 nM and 1000 nM (sheet 'Samples'); n = 1.
Another experiment deals with NUAK1. The arrangement: species or system human, MV4-11 + K-562 + COLO205 + SK-N-BE2 + OVCAR-8. The settings on record: read-out: apparent Kd; compound concentrations:100 nM and 1000 nM (sheet 'Samples'); n = 1.
Another experiment concerns FLT4. The arrangement: species or system human, MV4-11 + K-562 + COLO205 + SK-N-BE2 + OVCAR-8. The settings on record: read-out: apparent Kd; compound concentrations: 100 nM and 1000 nM (sheet 'Samples'), CATDS: 1.78487472229053E-2; n = 1.
The next experiment relates to GSK3A. The arrangement: species or system human, MV4-11 + K-562 + COLO205 + SK-N-BE2 + OVCAR-8. The settings on record: read-out: apparent Kd; compound concentrations: 100 nM and 1000 nM (sheet 'Samples'), CATDS: 3.04876999302407E-2; n = 1.
The next experiment has as its system GSK3B. The arrangement: species or system human, MV4-11 + K-562 + COLO205 + SK-N-BE2 + OVCAR-8. The settings on record: read-out: apparent Kd; compound concentrations: 100 nM and 1000 nM (sheet 'Samples'), CATDS: 2.4100870065686699E-2; n = 1.
Another experiment deals with PAK4. The arrangement: species or system human, MV4-11 + K-562 + COLO205 + SK-N-BE2 + OVCAR-8. To be noted: read-out: apparent Kd; compound concentrations: 100 nM and 1000 nM (sheet 'Samples'), CATDS: 1.9668858061390699E-2; n = 1.
Another experiment deals with PKN1. The arrangement: species or system human, MV4-11 + K-562 + COLO205 + SK-N-BE2 + OVCAR-8. To be noted: read-out: apparent Kd; compound concentrations: 100 nM and 1000 nM (sheet 'Samples'), CATDS: 1.63422390888056E-2; n = 1.
The subject of the next experiment is PKN3. Set-up: species or system human, MV4-11 + K-562 + COLO205 + SK-N-BE2 + OVCAR-8. To be noted: read-out: apparent Kd; compound concentrations: 100 nM and 1000 nM (sheet 'Samples'), CATDS: 1.86767996374981E-2; n = 1.
Another experiment deals with RET. The arrangement: species or system human, MV4-11 + K-562 + COLO205 + SK-N-BE2 + OVCAR-8. The settings on record: read-out: apparent Kd; compound concentrations: 100 nM and 1000 nM (sheet 'Samples'), CATDS: 2.33186267232918E-2; n = 1.
Another experiment has as its system SIK2. Set-up: species or system human, MV4-11 + K-562 + COLO205 + SK-N-BE2 + OVCAR-8. The settings on record: read-out: apparent Kd; compound concentrations: 100 nM and 1000 nM (sheet 'Samples'), CATDS: 2.09056260277059E-2; n = 1.
Setting [1] is: compound concentrations:100 nM and 1000 nM (sheet 'Samples').

Like-named read-outs stand apart in the source and are kept apart here.

Turning to `Cl.Nc1nc(-c2ccc3c(c2)C(=Cc2cc(Br)c(O)c(Br)c2)C(=O)N3)cs1` [GW407323A], the potency estimated from few doses in the experiment with AAK1 (compound concentrations: 100 nM and 1000 nM (sheet 'Samples'), CATDS: 6.1735676660854701E-2) was 169 nM; in the experiment on BMP2K (compound concentrations: 100 nM and 1000 nM (sheet 'Samples'), CATDS: 9.5342393431140995E-2), 73.6 nM; in the experiment with CLK1 (CATDS: 4.62979117088285E-2) it was 333 nM; with CLK4 (compound concentrations: 100 nM and 1000 nM (sheet 'Samples'), CATDS: 8.6707828980110799E-2) it was 87 nM; with CSNK2A1;CSNK2A3 (CATDS: 5.7367661207528599E-2), 199 nM; with CSNK2A2 (CATDS: 4.5506088174881797E-2), 349 nM. The potency estimated from few doses with Q6ZSR9 (compound concentrations: 100 nM and 1000 nM (sheet 'Samples'), CATDS: 5.6700337610390401E-2) is 204 nM.

Regarding `Cl.Cl.NCC(NCc1ccc(-c2ccnc3[nH]ccc23)s1)c1ccccc1.NCC(NCc1ccc(-c2ccnc3[nH]ccc23)s1)c1ccccc1` (centres unmarked) [GSK1321565A], the potency estimated from few doses in the experiment with AAK1 (setting [1]) is 820 nM; with BMP2K (setting [1]) it was 982 nM; with Q6ZSR9 (setting [1]), 942 nM.

As for `Cn1cc(C=C2C(=O)Nc3cccnc32)c2ccccc21` [GW441756X], the potency estimated from few doses with AAK1 (compound concentrations: 100 nM and 1000 nM (sheet 'Samples'), CATDS: 0.22645425815754) is 1250 nM; in the experiment with BMP2K (compound concentrations: 100 nM and 1000 nM (sheet 'Samples'), CATDS: 0.330795354292378) it was 609 nM; in the experiment with Q6ZSR9 (compound concentrations: 100 nM and 1000 nM (sheet 'Samples'), CATDS: 0.24113419116187701), 1090 nM.

Turning to `O=C1N=C(NCCc2ccccc2Cl)S/C1=C\c1ccc2ncccc2c1` [RO4498484-000], the potency estimated from few doses in the experiment on AAK1 (compound concentrations: 100 nM and 1000 nM (sheet 'Samples'), CATDS: 7.0672381673146406E-2) is 1000 nM; with CLK1 (CATDS: 0.163722912511999), 151 nM; in the experiment with CLK4 (compound concentrations: 100 nM and 1000 nM (sheet 'Samples'), CATDS: 0.193469538942661), 114 nM; in the experiment with CSNK2A1;CSNK2A3 (CATDS: 0.166165421111277) it was 147 nM; with CSNK2A2 (CATDS: 0.20425555691522501) it was 105 nM; with FLT3 (CATDS: 6.2849399961882796E-2) it was 1470 nM. The potency estimated from few doses in the experiment with GAK (CATDS: 6.92626012786898E-2) was 1060 nM; with Q6ZSR9 (compound concentrations: 100 nM and 1000 nM (sheet 'Samples'), CATDS: 7.2207205601376195E-2) it was 937 nM.

`O=C1N=C(NCCc2cccs2)S/C1=C\c1ccc2ncccc2c1` [RO4508348-000]: the potency estimated from few doses was 1290 nM in the experiment on AAK1 (compound concentrations: 100 nM and 1000 nM (sheet 'Samples'), CATDS: 0.107531235495484); 1450 nM in the experiment on CLK1 (CATDS: 0.103004978566102); 1410 nM with CSNK2A1;CSNK2A3 (CATDS: 0.103993193967583); 1250 nM in the experiment with CSNK2A2 (CATDS: 0.109129966582831); 638 nM with FLT3 (CATDS: 0.15045749947439399); 947 nM with Q6ZSR9 (compound concentrations: 100 nM and 1000 nM (sheet 'Samples'), CATDS: 0.123024935972758).

Regarding `Nc1nc(-c2ccc3c(N)n[nH]c3c2)cc(N2CCCC(NC(=O)c3ccccc3)C2)n1` (centres unmarked) [GSK2286775B], the potency estimated from few doses with AAK1 (setting [1]) was 826 nM; in the experiment with Q6ZSR9 (setting [1]), 821 nM.

Regarding `Cc1cc(NC(=O)c2cccc(NC(=O)/C=C/CN(C)C)c2)ccc1Nc1nccc(-c2cccnc2)n1` [JNK-IN-7], the potency estimated from few doses was 1000 nM in the experiment with AAK1 (setting [1]); 1330 nM with BMP2K (setting [1]); 1630 nM with CLK4 (setting [1]); 2110 nM with MELK; 688 nM in the experiment on NUAK1; 883 nM with Q6ZSR9 (setting [1]).

For `CCC(CC)(CC)n1cnc2c(N)ncnc21` [SKF-97620], the potency estimated from few doses with AAK1 (compound concentrations: 100 nM and 1000 nM (sheet 'Samples'), CATDS: 2.5595683701841399E-2) was 1620 nM; in the experiment on CLK1 (CATDS: 2.7794407506576899E-2), 1260 nM; in the experiment with CLK4 (compound concentrations: 100 nM and 1000 nM (sheet 'Samples'), CATDS: 2.9101207913204901E-2) it was 1100 nM.

With `Cl.Cn1c(=O)c(Cc2ccccc2F)cc2cnc(NC3CCOCC3)nc21` [RO3305377-001], the potency estimated from few doses is 917 nM in the experiment with AAK1 (compound concentrations: 100 nM and 1000 nM (sheet 'Samples'), CATDS: 2.16510603665701E-2); 1910 nM with BMP2K (compound concentrations: 100 nM and 1000 nM (sheet 'Samples'), CATDS: 1.6723713809558501E-2); 1250 nM with CLK1 (CATDS: 1.9184829290140398E-2); 796 nM with CLK4 (compound concentrations: 100 nM and 1000 nM (sheet 'Samples'), CATDS: 2.3036060895887101E-2); 1540 nM in the experiment with FLT4; 389 nM in the experiment with GAK (CATDS: 3.35725694953104E-2). For the same compound, the potency estimated from few doses in the experiment with GSK3A was 459 nM; in the experiment with GSK3B it was 722 nM; with PAK4, 1170 nM; with PKN1 it was 2080 nM; with PKN3, 1350 nM; with Q6ZSR9 (compound concentrations: 100 nM and 1000 nM (sheet 'Samples'), CATDS: 2.0313751812051702E-2), 1070 nM. For the same compound, the figures for the potency estimated from few doses in the experiment on RET and in the experiment on SIK2 were 775 nM and 998 nM, respectively.

For `O=C1N=C(NCCc2ccccc2F)S/C1=C\c1ccc2ncccc2c1` [RO4498483-000], the potency estimated from few doses is 957 nM with AAK1 (compound concentrations: 100 nM and 1000 nM (sheet 'Samples'), CATDS: 8.5407630700809506E-2); 347 nM in the experiment with CLK1 (CATDS: 0.138137656029612); 675 nM in the experiment on CLK4 (compound concentrations: 100 nM and 1000 nM (sheet 'Samples'), CATDS: 9.8466136533641502E-2); 295 nM in the experiment with CSNK2A1;CSNK2A3 (CATDS: 0.15223513812582401); 306 nM with CSNK2A2 (CATDS: 0.14884656797599799); 1520 nM with FLT3 (CATDS: 7.3322298638159894E-2). The potency estimated from few doses with Q6ZSR9 (compound concentrations: 100 nM and 1000 nM (sheet 'Samples'), CATDS: 8.1205084555915505E-2) is 1100 nM.
